Results reported in the supplement of paper PMC6555819.

How the values were obtained:
Assay in all cases: PBM binding z-score (relative to random genomic background probes); higher = stronger binding; sequences stand for … in GC…GCGATTGACAGCGTAGAATGAAGG
[1] = tested on: FXR:RXRa (NR concentration 270 nM, RXRa partner concentration 90 nM)
Procedure, shortened: (§1)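 Binding z-scores were set against random background probes. The data came from custom Agilent 4×180K protein-binding microarrays carrying double-stranded probes with 34-nt variable regions, incubated 1 h with ligand-free nuclear receptor dimers. Partner-specific antibodies detected binding, and scanned fluorescence was regression-normalized.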

[2] = tested on: LXRa:RXRa (NR concentration 270 nM, RXRa partner concentration 90 nM)
Procedure, shortened: as §1

[3] = tested on: LXRa homodimer (NR concentration 270 nM)
Procedure, shortened: as §1

[4] = tested on: LXRb:RXRa (NR concentration 270 nM, RXRa partner concentration 90 nM)
Procedure, shortened: as §1

[5] = tested on: LXRb homodimer (NR concentration 270 nM)
Procedure, shortened: as §1

[6] = tested on: PPARa:RXRa (NR concentration 270 nM, RXRa partner concentration 90 nM)
Procedure, shortened: as §1

[7] = tested on: PPARg:RXRa (NR concentration 180 nM, RXRa partner concentration 90 nM)
Procedure, shortened: as §1

[8] = tested on: PPARg:RXRa 270nM:90nM, anti-RXR (NR concentration 270 nM, RXRa partner concentration 90 nM)
Procedure, shortened: as §1

[9] = tested on: PPARg:RXRa 30nM:10nM, anti-RXR (NR concentration 30 nM, RXRa partner concentration 10 nM)
Procedure, shortened: as §1

[10] = tested on: PPARg:RXRa 90nM:30nM, anti-RXR (NR concentration 90 nM, RXRa partner concentration 30 nM)
Procedure, shortened: as §1

Row | Sequence | PBM binding z-score [1] | PBM binding z-score [2] | PBM binding z-score [3] | PBM binding z-score [4] | PBM binding z-score [5] | PBM binding z-score [6] | PBM binding z-score [7] | PBM binding z-score [8] | PBM binding z-score [9] | PBM binding z-score [10]
1 | GCTATTAGTTGAAAGGGCCACCGAATGATTCTCG | -0.0568 | 0.0381 | -0.327 | -0.256 | -0.647 | 0.401 | 0.611 | 1.6 | 0.211 | 0.953
2 | ATCTCTCGGTAAAAGTTCAGTGAATCCCGAGGAT | 0.576 | 1.16 | 1.29 | 1.07 | 1.12 | 2.92 | 3.81 | 5.71 | 3.76 | 6.34
3 | GGAACGAGGGCAAGTTGATACCAGAGTTTGATGG | 1.04 | 0.448 | -0.0805 | 0.373 | 0.0862 | 1.58 | 1.31 | 1.19 | 0.0746 | 0.594
4 | CGAACTAGGTAATCCAGGACAGTGAATACATTGA | -0.0818 | -0.39 | -0.012 | -0.349 | -0.454 | 1.23 | 1.56 | 0.982 | 0.536 | 0.507
5 | AGAATGAGGTTAATATCAGGGAAACAGAATACAT | 1.64 | 3.39 | 0.149 | 2.17 | 0.272 | 2.98 | 2.46 | 2.14 | 0.981 | 1.48
6 | TTACCAAGGTGAAGGTCGTTGACCCCTCTGTAGA | 6.12 | 5.25 | 2.15 | 4.5 | -0.739 | 4.34 | 3.79 | 4.59 | 2.37 | 3.77
7 | CCGAGTAGCTTATGGGGCATTCAGGCAACGGTGA | -0.494 | -0.536 | -0.883 | -0.715 | -1.2 | -0.234 | -0.0289 | -0.512 | -0.765 | -0.818
8 | CCGACTGGGGCAGGAAGGTTACCATACCATCCGG | -0.0935 | -0.228 | -0.392 | -0.202 | -0.995 | 0.76 | 0.782 | 0.189 | -0.465 | -0.0165
9 | TAAACAGGGTCAAAGGCCAGAGTACGAATGTCGA | 7.35 | 5.57 | 0.675 | 4.69 | 1.48 | 6.49 | 9.15 | 8.05 | 6.91 | 8.47
10 | CCTCGGAGGACAACAAGAGGTCAGAGCTGCCAGA | 2.12 | 3.5 | 3.68 | 2.35 | -0.358 | 2.82 | 1.01 | 1.62 | -0.0713 | 0.904
11 | TCTTGTAGATCAACAAGAGGTTAAGAAAGATCGA | 0.445 | 2.13 | 0.311 | 1.41 | -0.334 | 1.96 | 0.437 | 1.19 | 2.15 | 1.59
12 | ATCTGTAGGTAAAGTTCAGTGAAAGATCGATAGA | 0.691 | 1.44 | 1.19 | 1.01 | 0.396 | 2.28 | 3.37 | 4.2 | 2.41 | 3.78
13 | GCGACTAGGGCATCAGCAGGTTACCATAACTTAA | -0.0195 | -0.0261 | -0.362 | -0.000126 | -0.683 | 0.802 | 1.41 | 1.17 | -0.0852 | 0.611
14 | CAAACTAGGTCACGCAAGGTCAAAGTCGAATGAC | 7.41 | 7.71 | 7.2 | 7.01 | 1.72 | 6.75 | 10.2 | 7.79 | 6.97 | 8.64
15 | CGTACAGGGTCAGCTAGGCCAGAGTAGGGACGGC | 5.16 | 2.66 | -0.281 | 1.94 | -0.514 | 4.22 | 3.14 | 3.3 | 0.448 | 1.84
16 | TTTCGGAGGACACGAAGGTCAGAGCTTTCCAGAG | 1.83 | 1.7 | 0.81 | 1.61 | -0.442 | 2.12 | 0.582 | 1.32 | 0.325 | 0.593
17 | TCTATTAGTTGAAGCGCAACCGACGAGTCCGTTT | 0.428 | 0.488 | -0.0421 | 0.375 | 0.082 | 0.55 | -0.192 | 1.85 | 3.58 | 2.67
18 | CAAACTAGGTCACGTAAGGTCAAAGTCGAATGAC | 6.98 | 8.26 | 7.28 | 7.56 | 2.27 | 6.49 | 10.1 | 8.07 | 6.4 | 8.05
19 | CCTATTAGTTGACTATAAGGGCAACCGAAGCTCG | 0.392 | 0.149 | 0.0612 | 0.294 | 0.219 | 0.121 | 0.445 | 0.0483 | 0.0994 | -0.284
20 | CAAACTAGGTCAACGTCAAAGTCGGTTTGTGCCA | 3.78 | 2.64 | 0.425 | 1.92 | 0.247 | 5.24 | 8.49 | 6.68 | 4.95 | 6.72
21 | CCTTACGGGTCACTGACAGGTTATTGCATTTGGA | 5.44 | 4.13 | 0.625 | 3.78 | 0.134 | 5.14 | 4.45 | 4.46 | 1.42 | 2.91
22 | GCTGCTAGGTCAGCTGATGGTCAGCTAAAGCTCG | 1.21 | 0.513 | -0.477 | 0.0658 | -1.13 | 1.58 | 0.146 | 1.01 | -0.292 | 0.544
23 | ACTAGCAGGCCAAATTTGGGTCACTCAAACAAAG | 0.491 | 0.315 | -0.377 | 0.947 | -0.562 | 2.99 | 1.62 | 1.84 | 0.0732 | 1.04
24 | CCGACTGGGGCATACGGTTACCATAAGCCAGCCC | -0.196 | -0.252 | -0.334 | -0.388 | -1.21 | 0.556 | 1.47 | 1.77 | 0.00419 | 1.13
